Our source for the outcome and AC50 values is PubChem BioAssay (EPA / NIEHS).

A short description of experiment [1]: BSK_4H_Eotaxin3: BioMAP Diversity Plus: 4H Assay for Eotaxin 3 Biomarker Activity (AID 2283000).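 On outcome: CCL26 protein level quantified by ELISA in parallel with SRB cytotoxicity check.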 The settings on record: primary human endothelial cells (HUVEC); actives raise or lower the signal. The essentials: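 Endothelial primary cells (human umbilical vein) exposed to compound for 24 h. ELISA detection of Eotaxin-3.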
In experiment [2] the target is human Peroxisome Proliferator-activated Receptor alpha (PPARa), PPARA (gene 5465) (UniProt Q07869). Briefly: ATG_PPARa_TRANS: Attagene TRANS-FACTORIAL HepG2 Assay for human Peroxisome Proliferator-activated Receptor alpha (PPARa) (AID 2283001; active means hit-call score of the fitted dose curve at least 0.9, where 1 is the maximum;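 on AC50: potency for gain of reporter signal over DMSO so agonist or activator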). The essentials: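 Transfected HepG2 cells treated with test chemical for 24 h. RNA isolated, reverse-transcribed with oligo(dT), PCR-amplified, FAM-labelled and HpaI-digested. Fragments sized by capillary electrophoresis; gain-of-signal fit relative to DMSO.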

The target in experiment [3] is human Peroxisome Proliferator-activated Receptor delta (PPARd), PPARD (gene 5467) (UniProt Q03181). Briefly: ATG_PPARd_TRANS: Attagene TRANS-FACTORIAL HepG2 Assay for human Peroxisome Proliferator-activated Receptor delta (PPARd) (AID 2283002; active means hit-call score of the fitted dose curve at least 0.9, where 1 is the maximum). The essentials: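 Read-out is induced reporter mRNA, quantified by RT-PCR with fluorescent labelling and capillary electrophoresis after 24 h dosing. Cells are HepG2 transiently carrying multiple GAL4-UAS reporter units driven by exogenous NR-GAL4 chimeras; DMSO serves as baseline.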

Read-out in experiment [4]: Intercellular Adhesion Molecule 1 (ICAM1), ICAM1 (gene 3383)
The experiment can be described thus: BSK_3C_ICAM1: BioMAP Diversity Plus: 3C Assay for Intercellular Adhesion Molecule 1 (ICAM1) Biomarker Activity (AID 2283003). Particulars: primary human endothelial cells (HUVEC); actives raise or lower the signal. The essentials:
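Using DMSO as baseline, bidirectional curve fitting was applied to ICAM-1 ELISA signals from HUVEC in the 3C system, measured 24 h after compound addition.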

The target in experiment [5] is human Retinoic Acid Receptor beta (RARb), RARB (gene 5915) (UniProt P10826). Briefly: ATG_RARb_TRANS: Attagene TRANS-FACTORIAL HepG2 Assay for human Retinoic Acid Receptor beta (AID 2283004; active means hit-call score of the fitted dose curve at least 0.9, where 1 is the maximum). The essentials:
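HepG2, transient MRTU transfection, NR–Gal4 chimera, 24 h treatment; RT-PCR plus CE fluorescence detection of reporter mRNA; gain of signal vs DMSO.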

The nature of experiment [6]: BSK_3C_Proliferation: Cell Proliferation Assessment in the BioMAP Diversity Plus: 3C Assay (AID 2283006).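 On AC50: potency may reflect either rise or fall in cell number versus DMSO.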 Particulars: primary human endothelial cells (HUVEC). The method, boiled down:
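Measured here: sulforhodamine B (0.1%) staining of TCA-fixed sub-confluent umbilical vein endothelial cultures 48 h post-dosing, absorbance 560 nm. DMSO served as negative control and baseline; both signal gain and loss were modelled.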

For experiment [7], the target named is Peroxisome proliferator-activated receptor gamma (Homo sapiens) (UniProt P37231). Briefly: ATG_PPARg_TRANS: Attagene TRANS-FACTORIAL HepG2 Assay for human Peroxisome Proliferator-activated Receptor-gamma (PPARg) (AID 2283007; active means hit-call score of the fitted dose curve at least 0.9, where 1 is the maximum). The essentials: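 A TRANS-format multiplexed reporter assay measures activity of an exogenous chimeric NR-Gal4 protein in HepG2 cells. After 24 h of chemical exposure, reporter transcripts are amplified, fluorescently labelled and sized by capillary electrophoresis, with gain of signal scored against DMSO.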

The target of experiment [8] is Nuclear receptor subfamily 1 group I member 2 (Homo sapiens) (UniProt O75469). Briefly: ATG_PXR_TRANS: Attagene TRANS-FACTORIAL HepG2 Assay for human Pregnane X Receptor (PXR) (AID 2283008; active means hit-call score of the fitted dose curve at least 0.9, where 1 is the maximum). The essentials: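 Transactivation by exogenous PXR–GAL4 fusion measured as reporter transcript induction after 24 h compound treatment of transfected human HepG2 cells. Read-out via RT-PCR and capillary electrophoresis of labelled fragments, fitted upward relative to DMSO.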

For experiment [9], the target named is human RAR-related Orphan Receptor gamma (RORg), RORC (gene 6097) (UniProt P51449). The experiment can be described thus: ATG_RORg_TRANS: Attagene TRANS-FACTORIAL HepG2 Assay for human RAR-related Orphan Receptor gamma (RORg) (AID 2283011; active means hit-call score of the fitted dose curve at least 0.9, where 1 is the maximum). The method, boiled down:
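Activity is scored as increase in GAL4-UAS reporter mRNA over DMSO, detected by fluorescent RT-PCR and capillary electrophoresis in HepG2 cells transiently expressing a RORg-Gal4 chimera, 24 h after dosing.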

Experiment [10] has as its target Retinoic acid receptor RXR-alpha (Homo sapiens) (UniProt P19793). The experiment can be described thus: ATG_RXRa_TRANS: Attagene TRANS-FACTORIAL HepG2 Assay for human Retinoid X Receptor alpha (RXRa) (AID 2283012; active means hit-call score of the fitted dose curve at least 0.9, where 1 is the maximum). The method, boiled down:
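Chimeric NR-GAL4 trans-activation in HepG2, 24 h treatment; reporter transcripts quantified by fluorescence on capillary electrophoresis, analysed for upward change from DMSO.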

The target in experiment [11] is human Retinoid X Receptor beta (RXRb), RXRB (gene 6257) (UniProt P28702). The experiment can be described thus: ATG_RXRb_TRANS: Attagene TRANS-FACTORIAL HepG2 Assay for human Retinoid X Receptor beta (RXRb) (AID 2283013; active means hit-call score of the fitted dose curve at least 0.9, where 1 is the maximum). The essentials:
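After a 24 h incubation with test chemical, transfected HepG2 cells carrying NR-Gal4 fusions and GAL4-UAS reporter transcription units yield RNA whose reporter cDNA is FAM-labelled, HpaI-cut and sized by capillary electrophoresis; increases over DMSO are scored.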

Experiment [12] concerns the target human Thyroid Receptor alpha (THRa1), THRA (gene 7067) (UniProt P10827). Briefly: ATG_THRa1_TRANS: Attagene TRANS-FACTORIAL HepG2 Assay for human Thyroid Receptor alpha (THRa1) (AID 2283014; active means hit-call score of the fitted dose curve at least 0.9, where 1 is the maximum). The method, boiled down:
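First, HepG2 cells receive multiple GAL4-UAS reporter units and the chimeric receptor. They are then dosed for 24 h, after which RNA is reverse-transcribed, amplified, labelled, HpaI-cut and sized by capillary electrophoresis; gain relative to DMSO is scored.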

Read-out in experiment [13]: Interleukin-1 alpha (IL1a), IL1A (gene 3552)
The experiment can be described thus: BSK_BE3C_IL1a: BioMAP Diversity Plus: BE3C Assay for Interleukin-1 alpha (IL1a) Biomarker Activity (AID 2283016). The settings on record: primary human bronchial epithelial cells; actives raise or lower the signal. The essentials:
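Measured in human lung primary bronchial epithelial cells: IL-1a by ELISA at 24 h after dosing, with bidirectional fitting against DMSO.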

Read-out in experiment [14]: Monocyte Chemoattractant Protein-1 (MCP1), CCL2 (gene 6347)
Briefly: BSK_3C_MCP1: BioMAP Diversity Plus: 3C Assay for Monocyte Chemoattractant Protein-1 (MCP1) Biomarker Activity (AID 2283017). The settings on record: primary human endothelial cells (HUVEC); actives raise or lower the signal. The essentials:
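Endothelial cells from human umbilical vein are dosed with chemical, cultured 24 h, then assayed for MCP-1 by ELISA; both increases and decreases are modelled against DMSO controls.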

Read-out in experiment [15]: Monocyte Chemoattractant Protein-1 (MCP1), CCL2 (gene 6347)
The experiment can be described thus: BSK_4H_MCP1: BioMAP Diversity Plus: 4H Assay for Monocyte Chemoattractant Protein-1 (MCP1) Biomarker Activity (AID 2283018). The settings on record: primary human endothelial cells (HUVEC); actives raise or lower the signal. The essentials:
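Primary human umbilical vein endothelium is exposed to chemical for 24 h before MCP-1 is assayed by ELISA. Concentration-response fitted bidirectionally relative to DMSO.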

Read-out in experiment [16]: Interleukin-8 (IL8), CXCL8 (gene 3576)
The experiment can be described thus: BSK_3C_IL8: BioMAP Diversity Plus: 3C Assay for Interleukin-8 (IL8) Biomarker Activity (AID 2283020). Particulars: primary human endothelial cells (HUVEC); actives raise or lower the signal. The essentials: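 Using DMSO-treated wells as the baseline, bidirectional curve fitting was applied to ELISA-measured IL-8 from human umbilical vein endothelial cultures sampled 24 h after compound addition.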

Read-out in experiment [17]: Monokine induced gamma interferon (MIG), CXCL9 (gene 4283)
Briefly: BSK_3C_MIG: BioMAP Diversity Plus: 3C Assay for Monokine induced gamma interferon (MIG) Biomarker Activity (AID 2283021).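 On AC50: MIG protein level measured by immunoassay in the treated endothelial cultures.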 Particulars: primary human endothelial cells (HUVEC); actives raise or lower the signal. The method, boiled down:
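ELISA-measured MIG in dosed HUVEC 3C cultures at 24 h, analysed by bidirectional fitting with DMSO defining baseline activity.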

Experiment [18] has as its target Retinoic acid receptor alpha (Homo sapiens) (UniProt P10276). Briefly: ATG_RARa_TRANS: Attagene TRANS-FACTORIAL HepG2 Assay for human Retinoic Acid Receptor alpha (RARa) (AID 2283005; active means hit-call score of the fitted dose curve at least 0.9, where 1 is the maximum). The essentials: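 Reporter transcripts, measured by RT-PCR with fluorescent labeling and capillary electrophoresis after 24 h dosing, reflect activity of an exogenous human RARa–GAL4 fusion in transiently transfected HepG2. Fitted for increase relative to DMSO.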

Read-out in experiment [19]: Human Leukocyte Antigen - DR isotype (HLADR), HLA-DRA (gene 3122)
Briefly: BSK_3C_HLADR: BioMAP Diversity Plus: 3C Assay for Human Leukocyte Antigen - DR isotype (HLADR) Biomarker Activity (AID 2283019).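 Further: ELISA of cell-surface HLA-DR on HUVEC 24 h after dosing.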 The settings on record: primary human endothelial cells (HUVEC); actives raise or lower the signal. The essentials: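 Endothelial cells from human umbilical vein are treated with test chemical; after 24 h, HLA-DR levels are measured by ELISA. Data are fitted in both directions using DMSO as the baseline.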

Read-out in experiment [20]: E-selectin (Homo sapiens) (UniProt P16581)
Briefly: BSK_3C_Eselectin: BioMAP Diversity Plus: 3C Assay for Eselectin Biomarker Activity (AID 2283015).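 Further: cell surface E-selectin protein quantified by ELISA 24 h after dosing.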 Particulars: primary human endothelial cells (HUVEC); actives raise or lower the signal. The method, boiled down:
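Human vascular endothelium from umbilical vein is exposed to test chemicals for 24 h. E-selectin levels are read by ELISA and compared with DMSO controls.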

Values joined by “and” are separate entries in the source; they are usually repeats but may differ in a detail not shown here. Identical values can stand only once. Results filed as inconclusive are left out. The source holds several records for some structures; these can differ, active in one and inactive in another. Active and inactive are the calls of the source. How the source made its calls, unless noted: active means hit-call score of the fitted dose curve at least 0.9, where 1 is the maximum; inactive means score below 0.9.

Sequence of Peroxisome proliferator-activated receptor gamma (Homo sapiens) (P37231 whole entry, looked up, the tested form may be a part): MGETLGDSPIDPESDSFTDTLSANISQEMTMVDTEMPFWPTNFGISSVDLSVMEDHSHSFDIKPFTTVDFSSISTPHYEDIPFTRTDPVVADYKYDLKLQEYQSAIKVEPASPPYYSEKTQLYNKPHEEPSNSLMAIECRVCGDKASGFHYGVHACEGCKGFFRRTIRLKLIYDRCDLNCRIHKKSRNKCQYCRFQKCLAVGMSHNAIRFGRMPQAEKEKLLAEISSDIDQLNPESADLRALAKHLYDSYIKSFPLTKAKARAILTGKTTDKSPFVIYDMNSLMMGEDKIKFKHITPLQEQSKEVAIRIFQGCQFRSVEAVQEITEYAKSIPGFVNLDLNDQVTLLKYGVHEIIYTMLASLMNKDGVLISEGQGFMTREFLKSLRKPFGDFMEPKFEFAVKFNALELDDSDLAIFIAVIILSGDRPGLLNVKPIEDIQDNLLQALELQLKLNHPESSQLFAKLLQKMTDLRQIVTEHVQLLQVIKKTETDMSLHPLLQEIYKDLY
Sequence of human Retinoic Acid Receptor beta (RARb), RARB (gene 5915) (P10826 whole entry, looked up, the tested form may be a part): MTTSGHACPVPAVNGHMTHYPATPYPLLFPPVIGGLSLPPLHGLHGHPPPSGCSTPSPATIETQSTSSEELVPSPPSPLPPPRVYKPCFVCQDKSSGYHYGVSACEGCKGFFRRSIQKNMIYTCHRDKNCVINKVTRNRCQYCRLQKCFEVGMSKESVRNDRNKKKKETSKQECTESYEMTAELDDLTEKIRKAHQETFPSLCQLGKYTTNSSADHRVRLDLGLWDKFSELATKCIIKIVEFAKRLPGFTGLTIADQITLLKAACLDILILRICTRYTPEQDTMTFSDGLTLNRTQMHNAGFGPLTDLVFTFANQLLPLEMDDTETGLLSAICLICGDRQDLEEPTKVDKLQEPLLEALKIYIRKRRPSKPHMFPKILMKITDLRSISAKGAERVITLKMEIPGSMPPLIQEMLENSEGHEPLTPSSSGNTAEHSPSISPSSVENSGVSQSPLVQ
Sequence of Retinoic acid receptor alpha (Homo sapiens) (P10276 whole entry, looked up, the tested form may be a part): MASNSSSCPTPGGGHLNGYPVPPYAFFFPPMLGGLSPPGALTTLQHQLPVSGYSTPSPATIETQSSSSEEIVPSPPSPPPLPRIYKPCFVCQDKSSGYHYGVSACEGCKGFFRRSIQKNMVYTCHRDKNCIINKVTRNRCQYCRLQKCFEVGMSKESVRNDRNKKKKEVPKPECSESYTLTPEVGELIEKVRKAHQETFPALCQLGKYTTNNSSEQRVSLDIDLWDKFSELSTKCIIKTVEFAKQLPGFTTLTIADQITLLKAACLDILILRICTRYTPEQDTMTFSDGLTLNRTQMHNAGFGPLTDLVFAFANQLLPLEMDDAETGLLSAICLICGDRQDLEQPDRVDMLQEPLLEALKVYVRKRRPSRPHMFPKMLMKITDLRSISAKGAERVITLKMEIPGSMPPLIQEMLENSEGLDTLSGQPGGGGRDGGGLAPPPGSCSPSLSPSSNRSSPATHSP
Sequence of Nuclear receptor subfamily 1 group I member 2 (Homo sapiens) (O75469 whole entry, looked up, the tested form may be a part): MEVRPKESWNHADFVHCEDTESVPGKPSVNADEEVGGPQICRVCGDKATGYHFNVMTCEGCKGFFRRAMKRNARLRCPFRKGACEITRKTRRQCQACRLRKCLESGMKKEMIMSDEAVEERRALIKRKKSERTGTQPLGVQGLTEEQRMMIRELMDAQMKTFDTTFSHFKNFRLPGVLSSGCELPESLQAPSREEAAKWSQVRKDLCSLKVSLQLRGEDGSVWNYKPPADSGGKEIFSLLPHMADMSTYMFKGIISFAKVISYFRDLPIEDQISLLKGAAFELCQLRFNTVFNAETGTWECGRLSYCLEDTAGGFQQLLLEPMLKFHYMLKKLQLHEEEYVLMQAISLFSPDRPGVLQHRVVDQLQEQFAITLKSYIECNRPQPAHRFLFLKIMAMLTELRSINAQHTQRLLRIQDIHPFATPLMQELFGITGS
Sequence of human Peroxisome Proliferator-activated Receptor alpha (PPARa), PPARA (gene 5465) (Q07869 whole entry, looked up, the tested form may be a part): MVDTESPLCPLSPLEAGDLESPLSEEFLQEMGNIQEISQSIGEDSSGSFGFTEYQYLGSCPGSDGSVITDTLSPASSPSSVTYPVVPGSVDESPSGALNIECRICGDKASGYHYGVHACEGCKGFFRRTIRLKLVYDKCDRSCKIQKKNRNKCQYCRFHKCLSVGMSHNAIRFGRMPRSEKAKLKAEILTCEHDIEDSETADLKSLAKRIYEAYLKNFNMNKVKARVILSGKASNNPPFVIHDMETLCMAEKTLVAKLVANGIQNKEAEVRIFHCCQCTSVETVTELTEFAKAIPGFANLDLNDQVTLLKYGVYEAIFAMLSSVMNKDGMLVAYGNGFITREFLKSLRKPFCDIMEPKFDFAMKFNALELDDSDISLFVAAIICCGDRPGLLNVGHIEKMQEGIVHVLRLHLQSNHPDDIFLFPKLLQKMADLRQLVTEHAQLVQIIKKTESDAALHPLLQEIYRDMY
Sequence of Retinoic acid receptor RXR-alpha (Homo sapiens) (P19793 whole entry, looked up, the tested form may be a part): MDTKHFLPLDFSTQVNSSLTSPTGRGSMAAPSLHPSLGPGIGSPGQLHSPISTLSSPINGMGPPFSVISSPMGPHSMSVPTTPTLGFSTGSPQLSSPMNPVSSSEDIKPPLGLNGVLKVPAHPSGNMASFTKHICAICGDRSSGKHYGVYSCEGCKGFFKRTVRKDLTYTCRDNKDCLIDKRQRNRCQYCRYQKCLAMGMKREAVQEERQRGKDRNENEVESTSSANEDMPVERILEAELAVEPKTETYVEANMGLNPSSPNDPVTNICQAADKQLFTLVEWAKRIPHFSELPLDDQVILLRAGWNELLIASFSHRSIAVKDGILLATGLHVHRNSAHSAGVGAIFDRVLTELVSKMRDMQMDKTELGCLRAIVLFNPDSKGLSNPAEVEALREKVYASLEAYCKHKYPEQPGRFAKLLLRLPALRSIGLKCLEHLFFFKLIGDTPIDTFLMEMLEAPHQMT
Sequence of human Thyroid Receptor alpha (THRa1), THRA (gene 7067) (P10827 whole entry, looked up, the tested form may be a part): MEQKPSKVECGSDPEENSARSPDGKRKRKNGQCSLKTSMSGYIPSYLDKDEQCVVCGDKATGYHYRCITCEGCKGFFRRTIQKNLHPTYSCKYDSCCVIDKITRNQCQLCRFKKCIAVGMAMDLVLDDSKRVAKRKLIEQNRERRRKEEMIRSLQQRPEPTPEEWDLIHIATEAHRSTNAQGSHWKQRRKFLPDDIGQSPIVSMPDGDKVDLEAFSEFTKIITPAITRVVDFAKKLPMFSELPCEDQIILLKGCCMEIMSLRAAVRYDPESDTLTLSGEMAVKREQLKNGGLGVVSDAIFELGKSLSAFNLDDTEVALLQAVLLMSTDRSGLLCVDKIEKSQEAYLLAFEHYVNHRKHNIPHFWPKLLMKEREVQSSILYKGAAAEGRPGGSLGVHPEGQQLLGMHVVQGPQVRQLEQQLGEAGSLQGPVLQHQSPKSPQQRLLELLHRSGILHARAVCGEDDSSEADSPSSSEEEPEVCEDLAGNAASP
Sequence of human Peroxisome Proliferator-activated Receptor delta (PPARd), PPARD (gene 5467) (Q03181 whole entry, looked up, the tested form may be a part): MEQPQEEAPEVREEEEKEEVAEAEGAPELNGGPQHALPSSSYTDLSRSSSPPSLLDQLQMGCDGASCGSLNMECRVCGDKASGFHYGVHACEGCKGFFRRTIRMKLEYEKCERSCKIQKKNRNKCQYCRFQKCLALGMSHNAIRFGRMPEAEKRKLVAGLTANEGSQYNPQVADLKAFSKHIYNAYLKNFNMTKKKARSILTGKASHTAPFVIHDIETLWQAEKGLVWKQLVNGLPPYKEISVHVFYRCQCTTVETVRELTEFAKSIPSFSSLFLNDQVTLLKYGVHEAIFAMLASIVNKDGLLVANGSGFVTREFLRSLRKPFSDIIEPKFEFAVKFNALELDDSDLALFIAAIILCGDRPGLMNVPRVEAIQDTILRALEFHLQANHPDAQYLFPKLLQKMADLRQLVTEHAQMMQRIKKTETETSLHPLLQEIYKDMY
Sequence of human Retinoid X Receptor beta (RXRb), RXRB (gene 6257) (P28702 whole entry, looked up, the tested form may be a part): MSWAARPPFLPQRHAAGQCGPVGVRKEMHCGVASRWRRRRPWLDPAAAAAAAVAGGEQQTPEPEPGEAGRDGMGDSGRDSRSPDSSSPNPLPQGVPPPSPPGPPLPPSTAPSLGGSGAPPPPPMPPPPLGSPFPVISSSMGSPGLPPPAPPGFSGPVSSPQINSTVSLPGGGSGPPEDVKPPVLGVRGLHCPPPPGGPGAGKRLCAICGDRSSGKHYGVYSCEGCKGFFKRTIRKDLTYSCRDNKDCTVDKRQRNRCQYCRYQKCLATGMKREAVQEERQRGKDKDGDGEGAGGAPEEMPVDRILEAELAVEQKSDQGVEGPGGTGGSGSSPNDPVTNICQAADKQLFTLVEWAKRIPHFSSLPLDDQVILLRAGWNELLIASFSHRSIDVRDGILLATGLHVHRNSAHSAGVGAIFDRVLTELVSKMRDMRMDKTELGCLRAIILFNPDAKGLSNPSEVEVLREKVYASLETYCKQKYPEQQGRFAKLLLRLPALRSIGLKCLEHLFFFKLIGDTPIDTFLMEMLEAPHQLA
Sequence of E-selectin (Homo sapiens) (P16581 whole entry, looked up): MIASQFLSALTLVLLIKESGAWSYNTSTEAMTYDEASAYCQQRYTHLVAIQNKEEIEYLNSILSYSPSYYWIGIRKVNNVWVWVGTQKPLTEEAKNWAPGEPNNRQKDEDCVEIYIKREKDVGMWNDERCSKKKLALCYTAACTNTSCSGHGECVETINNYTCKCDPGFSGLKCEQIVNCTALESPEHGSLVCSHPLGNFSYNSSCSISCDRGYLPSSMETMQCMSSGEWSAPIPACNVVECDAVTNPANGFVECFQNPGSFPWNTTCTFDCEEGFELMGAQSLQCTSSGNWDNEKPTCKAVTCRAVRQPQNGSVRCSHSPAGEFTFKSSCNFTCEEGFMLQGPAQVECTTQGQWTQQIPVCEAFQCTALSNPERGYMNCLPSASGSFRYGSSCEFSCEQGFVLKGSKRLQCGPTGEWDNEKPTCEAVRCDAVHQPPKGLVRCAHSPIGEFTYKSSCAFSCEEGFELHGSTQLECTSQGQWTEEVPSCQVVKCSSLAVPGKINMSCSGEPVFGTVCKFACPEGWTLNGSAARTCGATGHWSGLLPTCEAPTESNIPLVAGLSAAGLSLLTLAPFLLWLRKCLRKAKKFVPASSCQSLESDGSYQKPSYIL

For `Cc1cc(O)ccc1Cl`, the result in [1], in experiment [2], in experiment [3], in [4], in [5] and in experiment [6] was inactive. Further, the result in [7], in [8], in experiment [9], in experiment [10], in [11] and in experiment [12] was inactive. Moreover, the outcome in experiment [13], in experiment [14], in experiment [15], in experiment [16] and in experiment [17] was inactive.

On to `COc1ccc(O)c(C(C)(C)C)c1`, for which the result in experiment [1], in [2], in [4], in [5], in experiment [18] and in experiment [6] was inactive. Further, the result in experiment [7], in [12], in experiment [13], in experiment [15], in experiment [16] and in experiment [17] was inactive. The half-maximal activity concentration (AC50) in [8] is 4.55 µM (active); in [11] it was 8.56 µM (active).

With `c1ccc(-c2ccccc2)cc1`, the outcome in experiment [1], in [2], in experiment [3], in experiment [4], in [6] and in [8] was inactive. Also, the compound was called inactive in experiment [10], in experiment [13], in experiment [15], in [19], in experiment [16] and in experiment [17]. Also, the AC50 in [11] was 110 µM (active).

Consider `Oc1c(Cl)c(Cl)c(Cl)c(Cl)c1Cl`, for which the half-maximal activity concentration (AC50) in [1] is 17 µM (active) and 9.54 µM (active); in [4] it was 33.7 µM (active); in [6], 15.4 µM (active) and 14.7 µM (active); in [7], 4.28 µM (active) and 2.53 µM (active) and 7.91 µM (active); in experiment [8] it was 13.8 µM (active) and 3.3 µM (active); in [13], 13.8 µM (active) and 21.4 µM (active). Besides, the AC50 is 7.96 µM (active) in [15], 20 µM (active) in experiment [16] and 34.5 µM (active) in experiment [17]. Further, the outcome in experiment [2], in experiment [4], in experiment [18], in experiment [8], in [10] and in experiment [11] was inactive. In addition, the compound was called inactive in [12], in experiment [15], in experiment [16] and in experiment [17].

Take `Cc1cc(-c2ccc(N)c(C)c2)ccc1N`: the outcome in experiment [1], in experiment [2], in experiment [4], in experiment [5], in experiment [18] and in experiment [6] was inactive. The call in experiment [7], in experiment [8], in experiment [9], in [10], in experiment [11] and in experiment [12] was inactive. Besides, the result in [20], in experiment [13], in experiment [15], in experiment [19], in [16] and in experiment [17] was inactive. Also, the AC50 in [7] was 100 µM (active).

As for `CC#Cc1cc(C)nc(Nc2ccccc2)n1`, the result in experiment [1], in experiment [3], in [4], in experiment [8], in [10] and in [20] was inactive. In addition, the result in experiment [13], in [14], in experiment [15], in [19], in experiment [16] and in experiment [17] was inactive. Besides, the concentration at half-maximal activity (AC50) was 0.606 µM (active) in experiment [2], 17.9 µM (active) in experiment [6], 6.26 µM (active) in experiment [7] and 61.7 µM (active) in [11].
